Common to all, as to assay: DAPPL (digital affinity profiling via proximity ligation, sequencing); 10 mM Tris-HCl pH 7.5, 50 mM NaCl, 1 mM DTT, 4% glycerol, room temperature, 30 min; GST-TFs on glutathione beads, 16-mer random dsDNA library, 0.1% formaldehyde crosslink after washing; high values mean tight binding
In assay [1] the target is T1, FEV (Homo sapiens, UniProt Q99581 1-238).
T1 sequence: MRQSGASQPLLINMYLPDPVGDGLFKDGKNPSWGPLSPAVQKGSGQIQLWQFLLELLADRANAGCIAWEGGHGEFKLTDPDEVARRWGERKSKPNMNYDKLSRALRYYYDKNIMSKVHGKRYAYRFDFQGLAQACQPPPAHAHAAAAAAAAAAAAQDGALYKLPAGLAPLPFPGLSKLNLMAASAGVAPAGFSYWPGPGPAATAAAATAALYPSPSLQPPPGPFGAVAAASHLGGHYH
The settings on record: protein: recombinant; tags: N-terminal GST; dsDNA, one strand shown. A digest of the protocol:
(§1)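 A tag-only sample was pooled with DNA-barcoded human transcription factors that had been expressed in yeast as GST fusions and captured on glutathione beads. The pools were incubated for 30 min at room temperature with 200 nmole of a random double-stranded 16-mer DNA library in Tris/NaCl/DTT/glycerol buffer, then washed, crosslinked with 0.1% formaldehyde, proximity-ligated (BsaI/T4 ligase, 1 h, 37 °C), PCR-amplified and sequenced on an Illumina NextSeq500. Binding signal is each hexamer's read frequency for a factor divided by its frequency for the tag-only sample.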

Assay [2] concerns the target ETV5 (Homo sapiens, UniProt P41161 1-510). The settings on record: protein: recombinant; tags: N-terminal GST; dsDNA, one strand shown. A digest of the protocol: as §1
In assay [3] the target is HSF1 (Homo sapiens, UniProt Q00613 1-529). The settings on record: protein: recombinant; tags: N-terminal GST; chain copies: 3; dsDNA, one strand shown. A digest of the protocol:
as §1

Assay [4] deals with T2, SPIC (Homo sapiens, UniProt Q8N5J4 1-248).
T2 sequence: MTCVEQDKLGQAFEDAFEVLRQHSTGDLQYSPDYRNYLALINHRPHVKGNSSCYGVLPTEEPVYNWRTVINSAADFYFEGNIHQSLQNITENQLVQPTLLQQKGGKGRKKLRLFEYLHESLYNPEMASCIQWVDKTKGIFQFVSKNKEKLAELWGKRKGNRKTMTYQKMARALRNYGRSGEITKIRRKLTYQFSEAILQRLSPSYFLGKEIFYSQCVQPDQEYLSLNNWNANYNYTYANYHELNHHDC
The settings on record: protein: recombinant; tags: N-terminal GST; dsDNA, one strand shown. A digest of the protocol:
as §1

Assay [5] deals with ELF4 (Homo sapiens, UniProt Q99607 1-663). The note with it: protein: recombinant; tags: N-terminal GST; dsDNA, one strand shown. A digest of the protocol:
as §1

The target of assay [6] is T3, ELK4 (Homo sapiens, UniProt P28324-2 1-405).
T3 sequence: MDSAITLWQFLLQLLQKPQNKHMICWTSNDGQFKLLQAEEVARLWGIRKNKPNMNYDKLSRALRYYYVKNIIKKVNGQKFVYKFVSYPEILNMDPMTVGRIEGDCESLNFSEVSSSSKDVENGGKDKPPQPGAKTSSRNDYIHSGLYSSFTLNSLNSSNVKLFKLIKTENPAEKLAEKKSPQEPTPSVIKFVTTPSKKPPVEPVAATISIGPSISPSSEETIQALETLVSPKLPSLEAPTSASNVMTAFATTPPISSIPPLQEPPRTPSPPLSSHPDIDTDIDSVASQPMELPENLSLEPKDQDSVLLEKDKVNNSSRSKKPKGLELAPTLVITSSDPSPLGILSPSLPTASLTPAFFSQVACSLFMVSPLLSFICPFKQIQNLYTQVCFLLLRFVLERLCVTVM
The note with it: protein: recombinant; tags: N-terminal GST; dsDNA, one strand shown. A digest of the protocol:
as §1

Assay [7] concerns the target T4, ETV2 (Homo sapiens, UniProt O00321 1-342).
T4 sequence: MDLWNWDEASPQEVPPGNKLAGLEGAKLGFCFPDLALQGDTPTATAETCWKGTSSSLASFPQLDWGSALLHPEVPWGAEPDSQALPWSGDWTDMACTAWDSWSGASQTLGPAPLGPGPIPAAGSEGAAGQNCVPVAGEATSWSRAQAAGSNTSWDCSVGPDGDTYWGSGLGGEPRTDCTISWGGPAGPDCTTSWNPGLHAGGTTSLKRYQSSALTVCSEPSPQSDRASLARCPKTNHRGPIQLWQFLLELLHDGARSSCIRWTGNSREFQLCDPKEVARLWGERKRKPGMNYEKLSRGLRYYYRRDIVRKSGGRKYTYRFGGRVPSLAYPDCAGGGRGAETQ
The note with it: protein: recombinant; tags: N-terminal GST; dsDNA, one strand shown. A digest of the protocol:
as §1

For assay [8], the target named is T5, ELF3 (Homo sapiens, UniProt P78545 1-371).
T5 sequence: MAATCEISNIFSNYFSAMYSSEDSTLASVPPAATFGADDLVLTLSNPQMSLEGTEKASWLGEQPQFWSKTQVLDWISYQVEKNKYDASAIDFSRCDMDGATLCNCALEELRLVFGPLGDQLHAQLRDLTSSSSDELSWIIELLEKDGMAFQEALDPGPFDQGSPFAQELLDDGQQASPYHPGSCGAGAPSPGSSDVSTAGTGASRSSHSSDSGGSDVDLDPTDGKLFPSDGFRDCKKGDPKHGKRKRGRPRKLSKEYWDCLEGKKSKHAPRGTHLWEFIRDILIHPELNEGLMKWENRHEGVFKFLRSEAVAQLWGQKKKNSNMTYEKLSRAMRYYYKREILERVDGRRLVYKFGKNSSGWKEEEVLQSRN
The note with it: protein: recombinant; tags: N-terminal GST; dsDNA, one strand shown. A digest of the protocol: as §1

Assay [9] addresses CRX (Homo sapiens, UniProt O43186 1-299). The settings on record: protein: recombinant; tags: N-terminal GST; dsDNA, one strand shown. A digest of the protocol:
as §1

In assay [10] the target is ETV1 (Homo sapiens, UniProt P50549 1-477). The settings on record: protein: recombinant; tags: N-terminal GST; dsDNA, one strand shown. A digest of the protocol: as §1
ETV1, sequence (P50549 whole entry): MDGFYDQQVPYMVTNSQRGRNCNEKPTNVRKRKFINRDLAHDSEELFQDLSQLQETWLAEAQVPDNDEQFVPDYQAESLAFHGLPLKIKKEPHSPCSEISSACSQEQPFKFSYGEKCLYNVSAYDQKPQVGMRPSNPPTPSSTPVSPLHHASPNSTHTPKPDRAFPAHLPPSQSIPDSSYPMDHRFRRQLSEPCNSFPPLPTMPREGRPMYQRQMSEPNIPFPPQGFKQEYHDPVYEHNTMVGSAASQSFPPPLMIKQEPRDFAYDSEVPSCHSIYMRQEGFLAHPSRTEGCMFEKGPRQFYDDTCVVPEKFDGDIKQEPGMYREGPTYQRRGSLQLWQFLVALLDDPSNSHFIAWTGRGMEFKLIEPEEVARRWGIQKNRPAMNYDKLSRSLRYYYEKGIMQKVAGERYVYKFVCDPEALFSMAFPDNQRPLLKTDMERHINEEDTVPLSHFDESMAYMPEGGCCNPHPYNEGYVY
Assay [11] deals with T6, ERF (Homo sapiens, UniProt P50548 1-548).
T6 sequence: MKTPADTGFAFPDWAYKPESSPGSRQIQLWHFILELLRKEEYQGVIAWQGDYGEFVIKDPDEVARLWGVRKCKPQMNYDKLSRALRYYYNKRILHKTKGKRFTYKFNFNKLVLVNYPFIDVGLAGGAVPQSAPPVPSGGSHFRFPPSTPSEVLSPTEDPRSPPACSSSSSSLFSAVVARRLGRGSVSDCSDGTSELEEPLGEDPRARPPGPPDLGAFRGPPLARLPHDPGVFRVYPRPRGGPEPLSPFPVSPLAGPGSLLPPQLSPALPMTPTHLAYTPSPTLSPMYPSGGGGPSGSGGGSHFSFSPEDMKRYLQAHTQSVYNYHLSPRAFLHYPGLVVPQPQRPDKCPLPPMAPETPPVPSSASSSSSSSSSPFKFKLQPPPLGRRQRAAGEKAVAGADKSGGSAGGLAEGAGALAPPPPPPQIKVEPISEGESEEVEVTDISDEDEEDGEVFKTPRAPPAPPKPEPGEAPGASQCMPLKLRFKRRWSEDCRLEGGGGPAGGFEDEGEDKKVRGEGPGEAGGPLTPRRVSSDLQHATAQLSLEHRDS
The settings on record: protein: recombinant; tags: N-terminal GST; dsDNA, one strand shown. A digest of the protocol:
as §1

For assay [12], the target named is T7, ETV3L (Homo sapiens, UniProt Q6ZN32 1-361).
T7 sequence: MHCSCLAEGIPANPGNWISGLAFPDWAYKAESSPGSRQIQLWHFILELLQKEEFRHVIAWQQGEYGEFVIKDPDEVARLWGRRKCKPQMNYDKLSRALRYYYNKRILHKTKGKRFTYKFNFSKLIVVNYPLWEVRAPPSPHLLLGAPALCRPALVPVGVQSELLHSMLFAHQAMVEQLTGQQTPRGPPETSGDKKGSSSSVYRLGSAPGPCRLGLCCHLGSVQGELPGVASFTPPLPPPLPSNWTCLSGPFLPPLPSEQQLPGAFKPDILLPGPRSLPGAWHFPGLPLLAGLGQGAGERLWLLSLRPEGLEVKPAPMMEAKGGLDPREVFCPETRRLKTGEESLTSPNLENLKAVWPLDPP
The note with it: protein: recombinant; tags: N-terminal GST; dsDNA, one strand shown. A digest of the protocol: as §1

Assay [13] has as its target T8, ETS2 (Homo sapiens, UniProt P15036 1-469).
T8 sequence: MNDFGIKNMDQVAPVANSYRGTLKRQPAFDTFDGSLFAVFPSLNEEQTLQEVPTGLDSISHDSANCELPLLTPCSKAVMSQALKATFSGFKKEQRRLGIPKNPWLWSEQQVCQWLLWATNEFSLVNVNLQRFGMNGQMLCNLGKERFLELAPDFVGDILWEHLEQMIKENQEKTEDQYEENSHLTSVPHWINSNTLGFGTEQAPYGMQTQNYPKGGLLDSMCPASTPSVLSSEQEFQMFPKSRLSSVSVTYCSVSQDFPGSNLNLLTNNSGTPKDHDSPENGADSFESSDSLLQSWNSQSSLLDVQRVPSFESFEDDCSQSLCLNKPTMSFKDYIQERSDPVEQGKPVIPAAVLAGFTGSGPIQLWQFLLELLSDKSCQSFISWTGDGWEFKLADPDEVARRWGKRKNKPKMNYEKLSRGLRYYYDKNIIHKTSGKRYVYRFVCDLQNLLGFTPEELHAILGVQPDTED
The settings on record: protein: recombinant; tags: N-terminal GST; dsDNA, one strand shown. A digest of the protocol: as §1

In assay [14] the target is T9, SPDEF (Homo sapiens, UniProt O95238 1-335).
T9 sequence: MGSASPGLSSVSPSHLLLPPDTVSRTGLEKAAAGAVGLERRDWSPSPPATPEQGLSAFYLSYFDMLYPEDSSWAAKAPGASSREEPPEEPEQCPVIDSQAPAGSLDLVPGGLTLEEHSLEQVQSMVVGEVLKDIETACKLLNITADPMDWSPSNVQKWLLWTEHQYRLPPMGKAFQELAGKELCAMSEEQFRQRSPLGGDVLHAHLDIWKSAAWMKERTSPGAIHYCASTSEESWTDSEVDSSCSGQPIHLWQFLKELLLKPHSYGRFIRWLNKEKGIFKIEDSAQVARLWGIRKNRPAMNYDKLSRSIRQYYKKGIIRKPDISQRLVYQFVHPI
The note with it: protein: recombinant; tags: N-terminal GST; dsDNA, one strand shown. A digest of the protocol:
as §1

In assay [15] the target is T10, ETV7 (Homo sapiens, UniProt Q9Y603 1-341).
T10 sequence: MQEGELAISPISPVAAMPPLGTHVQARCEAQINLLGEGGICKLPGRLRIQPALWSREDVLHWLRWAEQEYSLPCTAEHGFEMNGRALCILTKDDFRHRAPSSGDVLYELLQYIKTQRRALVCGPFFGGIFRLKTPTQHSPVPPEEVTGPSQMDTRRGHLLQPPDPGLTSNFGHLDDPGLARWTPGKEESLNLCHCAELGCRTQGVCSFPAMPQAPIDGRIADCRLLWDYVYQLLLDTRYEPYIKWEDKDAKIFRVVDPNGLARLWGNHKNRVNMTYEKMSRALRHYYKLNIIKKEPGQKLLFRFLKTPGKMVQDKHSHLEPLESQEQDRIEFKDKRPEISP
The settings on record: protein: recombinant; tags: N-terminal GST; dsDNA, one strand shown. A digest of the protocol:
as §1

Assay [16] addresses T11, ELF5 (Homo sapiens, UniProt Q9UKW6-2 1-255).
T11 sequence: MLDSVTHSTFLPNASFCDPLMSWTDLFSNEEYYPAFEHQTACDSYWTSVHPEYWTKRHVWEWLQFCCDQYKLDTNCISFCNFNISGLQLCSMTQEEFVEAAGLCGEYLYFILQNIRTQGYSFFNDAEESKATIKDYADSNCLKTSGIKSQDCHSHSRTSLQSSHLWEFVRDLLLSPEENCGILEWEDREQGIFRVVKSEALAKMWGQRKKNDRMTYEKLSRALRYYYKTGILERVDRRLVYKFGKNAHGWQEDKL
The note with it: protein: recombinant; tags: N-terminal GST; dsDNA, one strand shown. A digest of the protocol: as §1

In assay [17] the target is T12, ETV3 (Homo sapiens, UniProt P41162-2 1-143).
T12 sequence: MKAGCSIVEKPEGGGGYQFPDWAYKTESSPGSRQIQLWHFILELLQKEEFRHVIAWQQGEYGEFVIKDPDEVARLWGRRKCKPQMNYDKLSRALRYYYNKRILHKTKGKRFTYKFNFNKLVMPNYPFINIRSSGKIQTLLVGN
The settings on record: protein: recombinant; tags: N-terminal GST; dsDNA, one strand shown. A digest of the protocol:
as §1

In assay [18] the target is ETV6 (Homo sapiens, UniProt P41212 1-452). The note with it: protein: recombinant; tags: N-terminal GST; dsDNA, one strand shown. A digest of the protocol: as §1
ETV6, sequence (P41212 whole entry): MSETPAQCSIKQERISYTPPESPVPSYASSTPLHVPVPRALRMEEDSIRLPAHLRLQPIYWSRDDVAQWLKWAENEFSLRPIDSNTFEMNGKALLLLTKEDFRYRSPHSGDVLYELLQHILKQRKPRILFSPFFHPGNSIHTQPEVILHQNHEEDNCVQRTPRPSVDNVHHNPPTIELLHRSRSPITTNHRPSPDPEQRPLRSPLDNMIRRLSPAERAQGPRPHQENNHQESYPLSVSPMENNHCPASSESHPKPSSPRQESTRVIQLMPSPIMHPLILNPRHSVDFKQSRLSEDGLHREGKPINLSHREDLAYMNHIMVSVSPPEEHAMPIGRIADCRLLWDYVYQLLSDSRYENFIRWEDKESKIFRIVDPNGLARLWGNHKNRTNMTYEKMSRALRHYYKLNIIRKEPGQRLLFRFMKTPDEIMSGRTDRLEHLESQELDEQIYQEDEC

ELF4, sequence (Q99607 whole entry): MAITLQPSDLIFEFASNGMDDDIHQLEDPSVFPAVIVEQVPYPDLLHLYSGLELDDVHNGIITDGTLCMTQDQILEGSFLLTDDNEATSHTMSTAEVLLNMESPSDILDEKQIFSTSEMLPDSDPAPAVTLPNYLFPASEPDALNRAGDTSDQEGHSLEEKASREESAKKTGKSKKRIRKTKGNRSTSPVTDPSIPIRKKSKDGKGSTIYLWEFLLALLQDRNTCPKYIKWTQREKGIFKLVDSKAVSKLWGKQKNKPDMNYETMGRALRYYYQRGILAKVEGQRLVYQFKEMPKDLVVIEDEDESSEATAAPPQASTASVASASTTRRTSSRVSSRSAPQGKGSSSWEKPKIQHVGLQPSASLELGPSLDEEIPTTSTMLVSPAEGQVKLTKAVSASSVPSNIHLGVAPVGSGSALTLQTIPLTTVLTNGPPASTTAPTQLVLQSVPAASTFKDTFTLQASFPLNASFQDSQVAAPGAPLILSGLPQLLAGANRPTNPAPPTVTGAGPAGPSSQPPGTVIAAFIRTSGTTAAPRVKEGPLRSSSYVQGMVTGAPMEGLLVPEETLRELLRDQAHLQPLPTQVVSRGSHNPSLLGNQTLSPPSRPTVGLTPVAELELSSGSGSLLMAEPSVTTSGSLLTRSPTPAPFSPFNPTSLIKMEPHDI
ETV5, sequence (P41161 whole entry): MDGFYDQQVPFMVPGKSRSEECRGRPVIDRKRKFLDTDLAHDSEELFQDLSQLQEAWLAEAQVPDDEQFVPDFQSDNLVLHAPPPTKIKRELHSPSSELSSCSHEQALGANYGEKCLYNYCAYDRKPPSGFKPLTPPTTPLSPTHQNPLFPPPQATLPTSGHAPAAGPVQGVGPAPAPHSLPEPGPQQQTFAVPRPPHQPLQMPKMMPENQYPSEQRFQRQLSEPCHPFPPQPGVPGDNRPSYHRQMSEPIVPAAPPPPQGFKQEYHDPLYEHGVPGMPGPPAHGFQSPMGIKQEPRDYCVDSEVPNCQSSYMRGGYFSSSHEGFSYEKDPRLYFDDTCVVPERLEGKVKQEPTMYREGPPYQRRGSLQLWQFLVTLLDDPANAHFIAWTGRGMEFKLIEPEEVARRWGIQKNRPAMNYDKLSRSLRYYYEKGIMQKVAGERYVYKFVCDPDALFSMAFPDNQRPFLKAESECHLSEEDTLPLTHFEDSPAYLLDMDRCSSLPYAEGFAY
CRX, sequence (O43186 whole entry): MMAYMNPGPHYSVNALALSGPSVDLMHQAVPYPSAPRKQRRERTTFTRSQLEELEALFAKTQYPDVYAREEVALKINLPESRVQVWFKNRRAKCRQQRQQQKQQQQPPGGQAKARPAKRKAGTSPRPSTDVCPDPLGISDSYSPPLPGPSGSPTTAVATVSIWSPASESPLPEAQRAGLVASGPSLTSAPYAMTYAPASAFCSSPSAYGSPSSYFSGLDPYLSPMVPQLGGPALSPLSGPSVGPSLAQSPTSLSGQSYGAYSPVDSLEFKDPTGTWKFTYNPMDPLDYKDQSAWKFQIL
HSF1, sequence (Q00613 whole entry): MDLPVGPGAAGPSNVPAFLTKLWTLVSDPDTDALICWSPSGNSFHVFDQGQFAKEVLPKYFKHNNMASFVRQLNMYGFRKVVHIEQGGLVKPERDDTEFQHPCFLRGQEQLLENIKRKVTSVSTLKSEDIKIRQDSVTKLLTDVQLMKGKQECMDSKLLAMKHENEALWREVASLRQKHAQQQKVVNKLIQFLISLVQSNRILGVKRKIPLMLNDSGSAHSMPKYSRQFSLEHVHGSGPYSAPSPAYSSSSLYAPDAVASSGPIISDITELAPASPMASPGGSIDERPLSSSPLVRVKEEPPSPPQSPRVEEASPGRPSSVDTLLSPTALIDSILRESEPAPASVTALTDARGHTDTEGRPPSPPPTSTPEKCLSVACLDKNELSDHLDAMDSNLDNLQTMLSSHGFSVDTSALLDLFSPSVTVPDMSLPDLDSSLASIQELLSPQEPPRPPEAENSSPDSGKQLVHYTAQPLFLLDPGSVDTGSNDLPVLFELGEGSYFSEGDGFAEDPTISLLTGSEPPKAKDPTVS

Regarding TGGCTC, the binding signal in assay [1] was 1.39 fold enrichment (6-mer frequency, TF over GST control); in [2], 1.3 fold enrichment (6-mer frequency, TF over GST control); in [3], 1.36 fold enrichment (6-mer frequency, TF over GST control); in [4], 1.46 fold enrichment (6-mer frequency, TF over GST control); in assay [5] it was 1.35 fold enrichment (6-mer frequency, TF over GST control); in assay [6] it was 1.5 fold enrichment (6-mer frequency, TF over GST control). Moreover, the binding signal is 1.61 fold enrichment (6-mer frequency, TF over GST control) in assay [7]; 1.44 fold enrichment (6-mer frequency, TF over GST control) in assay [8]; 1.3 fold enrichment (6-mer frequency, TF over GST control) in assay [9]; 1.42 fold enrichment (6-mer frequency, TF over GST control) in assay [10]; 1.31 fold enrichment (6-mer frequency, TF over GST control) in assay [11]; 1.5 fold enrichment (6-mer frequency, TF over GST control) in assay [12]. Besides, the binding signal in assay [13] was 1.23 fold enrichment (6-mer frequency, TF over GST control); in [14], 1.32 fold enrichment (6-mer frequency, TF over GST control); in assay [15], 1.22 fold enrichment (6-mer frequency, TF over GST control); in assay [16], 1.21 fold enrichment (6-mer frequency, TF over GST control); in assay [17], 1.44 fold enrichment (6-mer frequency, TF over GST control); in [18], 1.36 fold enrichment (6-mer frequency, TF over GST control).
